PubChem BioAssay AID1159580 (chemical genetic matrix, 2015)
Where “and” joins values, the source holds several entries; their conditions need not be identical. Equal entries are not always repeated. Hit rate of the full screen: of about 5,500 compounds, about 2,000 (36%) were called active. Another 18% or so got no clear call; they are omitted. No stated cut-off is given here; in the data, active means normalized growth mostly below about 0.91 (no sharp cut-off); inconclusive means no clear call, values can overlap the other calls; inactive means mostly above about 0.92. This is one part of the list.

Assay: chemical genetic growth profiling, strain panel (AID 1159580);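 further: tested at 20 µM; growth read once vehicle control cultures reached saturation at 30 °C; 1 = growth at the plate median or of vehicle wells; lower values mean less growth of the strain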
Details: S. cerevisiae deletion strains, growth OD

Measured: normalized growth

CCOc1ccc(NC(C)=O)cc1
inactive: locus YAL013W, strain DEP1, active compounds read low 1.02 | locus YAL021C, strain ccr4, active compounds read low 1.01 | locus YAL026C, strain drs2, active compounds read low 1.01 | locus YAL030W, strain snc1, active compounds read low 1.02 | locus YBL061C, strain skt5, active compounds read low 1.02 | locus YBR009C, strain hhf1, active compounds read low 1.01 | locus YBR021W, strain FUR4, active compounds read low 0.963 | locus YBR023C, strain chs3, active compounds read low 1.01 | locus YBR171W, strain sec66, active compounds read low 1.02 | locus YBR229C, strain ROT2, active compounds read low 1 | locus YBR231C, strain swc5, active compounds read low 1.02 | locus YBR279W, strain paf1, active compounds read low 1.01 | locus YCL011C, strain gbp2, active compounds read low 1.02 | locus YCL016C, strain dcc1, active compounds read low 1.02 | locus YCL029C, strain bik1, active compounds read low 0.989 | locus YCL061C, strain MRC1, active compounds read low 1.01 | locus YCL069W, strain vba3, active compounds read low 1.02 | locus YCR088W, strain abp1, active compounds read low 1.02 | locus YDL005C, strain med2, active compounds read low 1.02 | locus YDL035C, strain GPR1, active compounds read low 0.997 | locus YDL040C, strain nat1, active compounds read low 1.01 | locus YDL074C, strain BRE1, active compounds read low 1.06 | locus YDL101C, strain DUN1, active compounds read low 1.01 | locus YDL134C, strain PPH21, active compounds read low 1 | locus YDL185W, strain tfp1, active compounds read low 0.959 | locus YDL192W, strain arf1, active compounds read low 0.991 | locus YDR001C, strain nth1, active compounds read low 1.02 | locus YDR069C, strain doa4, active compounds read low 1 | locus YDR101C, strain arx1, active compounds read low 0.998 | locus YDR137W, strain rgp1, active compounds read low 1.03 | locus YDR150W, strain NUM1, active compounds read low 0.991 | locus YDR159W, strain sac3, active compounds read low 1.01 | locus YDR162C, strain NBP2, active compounds read low 1.01 | locus YDR195W, strain ref2 1.02 | locus YDR297W, strain sur2, active compounds read low 1.02 | locus YDR318W, strain mcm21, active compounds read low 0.997 | locus YDR334W, strain swr1, active compounds read low 1.02 | locus YDR335W, strain msn5, active compounds read low 1.02 | locus YDR388W, active compounds read low 1 | locus YDR392W, strain spt3, active compounds read low 0.953 | locus YDR502C, strain sam2, active compounds read low 0.994 | locus YEL003W, strain gim4, active compounds read low 1.02 | locus YEL037C, strain rad23, active compounds read low 1.01 | locus YEL061C, strain CIN8 (second series), active compounds read low 1.02 | locus YEL061C, strain CIN8, active compounds read low 1.04 | locus YER015W, strain faa2, active compounds read low 1.01 | locus YER016W, strain bim1, active compounds read low 1 | locus YER110C, active compounds read low 0.979 | locus YER111C, strain swi4, active compounds read low 1.02 | locus YER155C, strain BEM2 (second series), active compounds read low 1.02 | locus YER155C, strain BEM2, active compounds read low 0.984 | locus YER167W, strain BCK2, active compounds read low 0.979 | locus YFR010W, strain ubp6, active compounds read low 1.02 | locus YGL078C, strain dbp3, active compounds read low 0.985 | locus YGL086W, strain mad1, active compounds read low 0.984 | locus YGL167C, strain pmr1, active compounds read low 1.02 | locus YGL173C, strain kem1, active compounds read low 1.01 | locus YGL227W, strain vid30, active compounds read low 1 | locus YGL240W, strain doc1, active compounds read low 1.02 | locus YGL248W, strain PDE1, active compounds read low 1.01 | locus YGL253W, strain hxk2, active compounds read low 1.01 | locus YGR078C, strain PAC10, active compounds read low 1 | locus YGR135W, strain pre9, active compounds read low 1 | locus YGR229C, strain SMI1, active compounds read low 1.02 | locus YGR252W, strain gcn5, active compounds read low 0.986 | locus YHR013C, strain ard1, active compounds read low 1.06 | locus YHR027C, strain rpn1, active compounds read low 1 | locus YHR030C, strain SLT2, active compounds read low 0.984 and 1.02 | locus YHR079C, strain IRE1 (second series), active compounds read low 0.995 | locus YHR079C, strain IRE1, active compounds read low 1.03 | locus YHR094C, strain hxt1, active compounds read low 0.975 | locus YHR129C, strain ARP1, active compounds read low 1.01 | locus YHR142W, strain chs7, active compounds read low 1.01 | locus YHR200W, strain rpn10, active compounds read low 0.992 | locus YIL066C, strain RNR3, active compounds read low 1 | locus YIL073C, strain SPO22, active compounds read low 0.916 | locus YIL125W, strain kgd1, active compounds read low 0.988 | locus YIR030C, strain dcg1, active compounds read low 1 | locus YJL092W, strain hpr5, active compounds read low 1.01 | locus YJL095W, strain BCK1 (second series), active compounds read low 1.01 | locus YJL095W, strain BCK1, active compounds read low 1.09 and 1.01 | locus YJL115W, strain asf1, active compounds read low 1.01 | locus YJL129C, strain trk1, active compounds read low 1.02 | locus YJL134W, strain LCB3, active compounds read low 0.985 | locus YJL154C, strain vps35, active compounds read low 1.01 | locus YJL164C, strain tpk1, active compounds read low 1.02 | locus YJL166W, strain qcr8, active compounds read low 1.02 | locus YJL168C, strain set2, active compounds read low 0.986 | locus YJL187C, strain SWE1 (second series), active compounds read low 0.996 | locus YJL187C, strain SWE1, active compounds read low 1.02 | locus YJR043C, strain POL32, active compounds read low 1.14 | locus YJR066W, strain TOR1, active compounds read low 0.961
